Measured values: PubChem BioAssay AID434989 (The Scripps Research Institute Molecular Screening Center, 2010)
Screen size: about 330,000 compounds; about 1,400 (0.42%) were called active.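 How the source made its calls: active means inhibition above its plate's threshold, mean inhibition of all tested compounds on the plate plus 3 SD (cut at about 37% in these data); inactive means the rest.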 For the sample, actives were picked, then their nearest neighbours and some compounds at random.

biological target: Orexin/Hypocretin receptor type 1 (Homo sapiens) (UniProt O43613); assay: OX1R (HCRTR1) antagonists, primary screen, fluorescence, CHO/OX1R cells, Fluo-8 calcium, orexin A (AID 434989); conditions: Fluo-8 calcium fluorescence, at 5 µM, stronger effect = higher value;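 further: 0% = orexin A challenge wells and 100% = SB-334867-A antagonist wells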
Sequence (O43613 whole entry, looked up): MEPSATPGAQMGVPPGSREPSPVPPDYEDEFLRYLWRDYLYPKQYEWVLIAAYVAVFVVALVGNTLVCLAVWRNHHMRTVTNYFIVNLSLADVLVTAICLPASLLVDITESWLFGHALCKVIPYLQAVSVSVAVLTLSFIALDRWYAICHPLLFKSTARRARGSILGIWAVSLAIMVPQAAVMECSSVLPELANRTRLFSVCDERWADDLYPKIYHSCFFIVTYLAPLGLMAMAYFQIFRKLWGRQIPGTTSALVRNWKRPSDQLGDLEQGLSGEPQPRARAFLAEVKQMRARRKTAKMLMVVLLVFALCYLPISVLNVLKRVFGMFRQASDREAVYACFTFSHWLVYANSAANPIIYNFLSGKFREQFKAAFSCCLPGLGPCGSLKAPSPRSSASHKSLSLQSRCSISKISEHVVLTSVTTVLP

inhibition, inactive:
C#CCOCCOCCOCCNc1nc(N2CCN(C(=O)[C@H](CCC(=O)O)n3cc(CN)nn3)CC2)nc(N2CCN(C(=O)[C@H](CCC(=O)O)n3cc(CN)nn3)CC2)n1 -6.85%
O=C(/C=C/c1ccc2c(c1)OCCO2)c1ccc(O)cc1 -5.09%
CC[C@@H](C)[C@@H]1CN([C@@H](C)CN2CCC[C@H]2CN2C(N)=NC[C@H]2C(C)C)C(=N)N1CCc1ccc(Cl)c(Cl)c1 -14.1%
O=C(NC(Cc1ccccc1)C(=O)N1CCCC(C(F)(F)F)C1)c1ccccc1 (centres undefined) -34.6%
CCN(CC)c1ccc(/C=N/NC(=O)CNC(=O)c2cccnc2)cc1 -5.59%
CC(C)COc1ccc(C(=O)NNC(=O)CCC(=O)c2cccs2)cc1 -18.4%
CC(NC(=O)COC(=O)c1ccc2ccccc2n1)c1ccccc1 (centres undefined) -14.8%
COC(=O)c1cccc(NC(=O)c2cccc(N3C(=O)CCC3=O)c2)c1 13.2%
CC(=O)Nc1ccc(/C=N/NC(=O)c2cccs2)cc1 18.2%
CCC(C(=O)NCc1ccc(OC)cc1)n1nc(C)n2c(cc3occc32)c1=O (centres undefined) -43.4%
C=CCOc1cccc(C2C(C(=O)c3ccc(C)o3)=C(O)C(=O)N2CCCn2ccnc2)c1 (centres undefined) -1.44%
COc1ccc(/C=N/NC(=O)c2ccc3c(c2)OCCO3)c(OC)c1 -14.1%
Cc1ccc(C(=O)NCCNC(=O)c2cnccn2)cc1 -1.97%
C=CC[C@@H](Cc1ccc(F)cc1)C(=O)OC[C@H]1CCCN1C(=O)[C@H](CC=C)CC(=O)N(CCO)Cc1ccccc1 24.4%
Cc1ccc(NC(=O)C2CCCN2S(=O)(=O)c2cccc3cccnc23)c(C)c1 (centres undefined) -30.7%
Cc1noc(C)c1NC(=O)Nc1ccc2c(c1)C(=O)N([C@H](C)CO)C[C@H](C)[C@@H](CN(C)C(=O)Nc1ccccc1)O2 -4.54%
COc1ccc(Nc2ccc([N+](=O)[O-])cn2)cn1 -22.9%
CCOC(=O)N1CCN(C(=O)C2CCN(S(=O)(=O)c3cc(Cl)ccc3OCC)CC2)CC1 -21.5%
Fc1ccc2cnc(-c3ccccc3)cc2c1 -19.1%

inhibition, active:
CCN1/C(=C\c2ccc3ccccc3[n+]2CC)Sc2cc(C)ccc21 54.6%
NC(N)=N/N=C/c1ccc(OCc2ccc(Cl)cc2Cl)cc1 60%
COc1cccc(/C=N/NC(=O)c2[nH]nc3c2CCc2ccccc2-3)c1O 38.6%
Cc1ccc(C)c(S(=O)(=O)N2CCN(c3ncnc4sccc34)CC2)c1 51.7%
O=C1C=C(c2ccc(Cl)cc2)C(=O)N1Nc1ccccc1 53.2%
